Assay results from ChEMBL document CHEMBL1156829.
Over roughly 5,400 compounds, “IFI” has its median near 2; the highest 2% begin near 22. The sample as a whole holds a higher share of the highest values than the screen did.

test: NOVARTIS: Inhibition Frequency Index (IFI) - the number of HTS assays where a compound showed > 50% inhibition/induction, expressed as a percentage of the number of assays in which the compound was tested.; format: functional

Point of comparison: `CCCN[P+](CC(C)C)(NCCC)NCCC`, IFI 10.9%. Against it:
- Cn1ccnc1C(=O)NNc1ncc(C(F)(F)F)cc1Cl — higher, 13.3%
- C=C[C@H]1CN2CC[C@H]1C[C@H]2[C@H](OC(=O)CC)c1ccnc2ccccc12 — lower, 1.87%
- C=C1[C@@H](C)[C@H]2[C@H](Cc3ccccc3)NC(=O)[C@]23C(OC(C)=O)C=C[C@@](C)(O)C(=O)[C@@H](C)CC=C[C@H]3[C@@H]1O (stereo not given in full) — lower, 6.9%
- CCOC(=O)c1c(S(=O)(=O)Nc2ccc(C(C)(C)C)cc2)c(-c2ccccc2)n(-c2ccccc2)c1C — lower, 3.09%
- CC[C@H]1CN2CC[C@H]1C[C@H]2[C@H](O)c1ccnc2ccccc12 — lower, 5.17%
- CC1=CC(=O)OC[C@]23CCC(C)=C[C@H]2O[C@@H]2C[C@@H](OC(=O)C=CC=CC(=O)OCC1)[C@@]3(C)[C@]21CO1 — higher, 22.6%
- CC1=C[C@H]2O[C@@H]3C[C@H]4OC(=O)C=CC=C[C@H]([C@@H](C)O)OCC[C@@H](C)[C@H](O)C(=O)OC[C@@]2(CC1)[C@]4(C)[C@@]31CO1 — higher, 24.5%
- CC1=CC(=O)OC[C@]23C[C@H](O)C(C)=C[C@H]2O[C@@H]2C[C@@H](OC(=O)C=CC=CC(=O)OCC1)[C@@]3(C)[C@]21CO1 — higher, 22.6%
- Cc1onc(O)c1CC(N)C(=O)O (stereo not given) — lower, 0%
- CCOc1ccc2nccc([C@@H](O)[C@@H]3C[C@@H]4CCN3C[C@@H]4CC)c2c1 — lower, 3.82%
- Cc1ccc(O)c(C(=O)c2c[nH]c(-c3nc4ccccc4[nH]3)c2)c1 — lower, 0%
- C=CC1CN2CCC1CC2[C@@H](OC(=O)c1ccc(C(C)(C)C)cc1)c1ccnc2ccc(OC)cc12 (stereo not given in full) — lower, 0%
- O=C(NNc1cccc(F)n1)C(F)(F)F — lower, 1.25%
- C=CC(C)(CCC=C(C)C)c1ccc2c3c(c[nH]c13)CC(CO)NC(=O)C(C(C)C)N2C (stereo not given) — higher, 11.3%
- CS/C(Cl)=C(/NC(C)=O)[P+](c1ccccc1)(c1ccccc1)c1ccccc1 — lower, 5.34%
- C/C=C1/C[C@H]2[C@@H](OC)Nc3cc(O)c(OC)cc3C(=O)N2C1 — higher, 28.6%
- O=C1Cc2ccccc2C(=C2CCNCC2)c2ccsc21 — lower, 0%
- CC=C[C@H]1O[C@@](O)([C@@H](C)C(O)C(C)[C@H]2OC(=O)C(OC)=CC(C)=C[C@@H](C)[C@@H](O)[C@@H](C)[C@@H](O)C(C)CC(C)=CC=C[C@@H]2OC)C[C@@H](O[C@H]2C[C@@H](O)[C@H](OC(N)=O)[C@@H](C)O2)[C@@H]1C (stereo not given in full) — higher, 15.5%
- CCOC(=O)c1ccc2nc(C)cc(Nc3ccc(N4CCCCC4)cc3)c2c1 — lower, 1.12%
- CCN1C(=Cc2sc3ccccc3[n+]2CC)[Se]c2ccccc21 — higher, 22.6%
- CCC(=O)OC(C(C)C(=O)O)C(C)C1OC2(CCC(C)(C3CCC(C)(C4OC(C5OC(O)(CO)C(C)CC5C)CC4C)O3)O2)CC(O)C1C (stereo not given) — lower, 8.62%
- C[n+]1c2n(c3ccccc31)N=C(c1ccccc1)C[Se]2 — lower, 3.7%
- CC1CC2CCC(O2)C(C)C(=O)O[C@H](C)CC2CCC(O2)C(C)C(=O)OC(C)CC2CCC(O2)C(C)C(=O)O[C@H](C)CC2CCC(O2)C(C)C(=O)O1 (stereo not given in full) — higher, 19.2%
- CCC1CC2CCC(O2)C(C)C(=O)OC(C)CC2CCC(O2)C(C)C(=O)OC(CC)CC2CCC(O2)C(C)C(=O)OC(C)CC2CCC(O2)C(C)C(=O)O1 (stereo not given) — higher, 24.1%
- C[C@@H]1C[C@H]2CC[C@H](O2)[C@H](C)C(=O)O[C@@H](C)C[C@@H]2CC[C@@H](O2)[C@@H](C)C(=O)O[C@H](C)C[C@H]2CC[C@@H](O2)[C@H](C)C(=O)O[C@@H](C)C[C@@H]2CC[C@@H](O2)[C@@H](C)C(=O)O1 — higher, 12.5%
- CCCCCc1cc(O)c2c3c(c(=O)oc2c1)CN(C)CC3 — lower, 2.29%
- O=C1CN=C(c2ccccc2Cl)c2cc(Cl)ccc2N1Cc1cccc([N+](=O)[O-])c1 — lower, 1.92%
- CCCCCCCc1cc(O)c2c3c(c(=O)oc2c1)CCC(C)C3 (stereo not given) — lower, 0%
- C=C[C@H]1CN2CC[C@H]1C[C@H]2[C@H](OC(=O)CCCC)c1ccnc2ccccc12 — lower, 4.59%
- COc1cc2c3cc1Oc1c(OC)c(OC)cc4c1C(Cc1ccc(O)c(c1)Oc1ccc(cc1)CC3N(C)CC2)N(C)CC4 (stereo not given) — lower, 7.14%
- CN1CCc2cc3c(c4c2C1Cc1ccccc1-4)OCO3 (stereo not given) — lower, 6.17%
- COc1ccc2c(c1)CC1c3c(cc4c(c3-2)OCO4)CCN1C (stereo not given) — higher, 25%
- CC[C@@]1(O)C[C@H](O[C@@H]2CC(N(C)C)[C@@H](O[C@@H]3C[C@@H](O)[C@@H](O[C@@H]4CCC(=O)[C@@H](C)O4)C(C)O3)[C@@H](C)O2)c2c(cc3c(c2O)C(=O)c2c(O)ccc(O)c2C3=O)[C@H]1C(=O)OC (stereo not given in full) — higher, 21.4%
- OC1(c2ccc(Cl)c(C(F)(F)F)c2)CCN(CCOC2c3ccccc3CSc3ccc(Cl)cc32)CC1 (stereo not given) — lower, 2.38%
